# Many of the other results were omitted from the sample, so the strongest signals are more common in it than they were.
# B1: CC1G-11630 (Coprinopsis cinerea), A8P462 (protein)
# chain: MTTEAKIKLKAVVYWELVFDYDNSSNTGEITQSYTVKISQTSTRSTFASEVSTTTIDTLTKNNQEVDVGASYGAISANVSASWEHSEEVNNMLEKTTQTSTEDTYTVETEETRSYTIGPGGMLSLFQKHFSGPGMHVAFDVFTTDLELAKERTEIDIDVDVEAIRFVREIRVVYTDIMSEAPGDHVREINGKNPDINYGFNGKFVWLVPEQTRKTAQALTNVEFVSQAESDDRYWDLAAGAGGSNRYLIPVYDTNNKDKIYELALWRSDSYITHDKVKAAGWSGTTGDINSGRGGTYLNLVWKTRHAY
# How the values were obtained:
# Assay in all cases: glycan array binding signal (z-score within array); higher = stronger binding
# Details in all cases: glycan notation: IUPAC condensed, linker removed
# [1] = target: Fuc(a1-2)Gal(b1-3)[Fuc(a1-4)]GlcNAc(b1-2)Man(a1-3)[Fuc(a1-2)Gal(b1-3)[Fuc(a1-4)]GlcNAc(b1-2)Man(a1-3)]Man(b1-4)GlcNAc(b1-4)GlcNAc
# Procedure, shortened: (§1)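 Arrays were curated from the Consortium for Functional Glycomics database, 3228 in total, and kept only where the protein sequence was available. Binding is expressed as a within-array Z-score. This score was averaged across arrays of the same protein sequence at different concentrations or buffers and across linkers, and negative values can be read as non-binding.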
# [2] = target: Fuc(a1-2)Gal(b1-4)Fuc(a1-3)]GlcNAc(b1-2)Man(a1-3)[Fuc(a1-2)Gal(b1-4)[Fuc(a1-3)]GlcNAc(b1-2)Man(a1-6)]Man(b1-4)GlcNAc(b1-4)GlcNAc
# Procedure, shortened: as §1
# [3] = target: Fuc(a1-2)Gal(b1-4)GlcNAc(b1-3)[Fuc(a1-3)[Gal(b1-4)]GlcNAc(b1-6)]Gal(b1-4)Glc
# Procedure, shortened: as §1
# [4] = target: Fuc(a1-2)Gal(b1-4)GlcNAc6S
# Procedure, shortened: as §1
# [5] = target: Fuc(a1-2)Gal(b1-4)[Fuc(a1-3)]GlcNAc(b1-3)GalNAc
# Procedure, shortened: as §1
# [6] = target: Fuc(a1-2)[Gal(a1-3)]Gal(b1-4)[Fuc(a1-3)]Glc
# Procedure, shortened: as §1
# [7] = target: Fuc(a1-2)[GalNAc(a1-3)]Gal(b1-3)GlcNAc(b1-2)Man(a1-3)[Fuc(a1-2)[GalNAc(a1-3)]Gal(b1-3)GlcNAc(b1-2)Man(a1-6)]Man(b1-4)GlcNAc(b1-4)[Fuc(a1-6)]GlcNAc
# Procedure, shortened: as §1
# [8] = target: Fuc(a1-2)[GalNAc(a1-3)]Gal(b1-4)GlcNAc
# Procedure, shortened: as §1
# [9] = target: Gal(a1-3)Gal(b1-3)GlcNAc
# Procedure, shortened: as §1
# [10] = target: Gal(a1-4)Gal(b1-4)Glc
# Procedure, shortened: as §1
# [11] = target: Gal(a1-4)Gal(b1-4)GlcNAc(b1-2)Man(a1-3)[Gal(a1-4)Gal(b1-4)GlcNAc(b1-2)Man(a1-6)]Man(b1-4)GlcNAc(b1-4)GlcNAc
# Procedure, shortened: as §1
# [12] = target: Gal(b1-3)[Fuc(a1-4)]GlcNAc(b1-2)Man
# Procedure, shortened: as §1
# [13] = target: Gal(b1-4)Gal
# Procedure, shortened: as §1
# [14] = target: Gal(b1-4)GlcNAc(a1-6)Gal(b1-4)GlcNAc
# Procedure, shortened: as §1
# [15] = target: Gal(b1-4)GlcNAc(b1-2)Man(a1-3)[Gal(b1-4)GlcNAc(b1-2)Man(a1-6)]Man(b1-4)GlcNAc(b1-4)GlcNAc
# Procedure, shortened: as §1
# [16] = target: Gal(b1-4)GlcNAc(b1-2)Man(a1-6)Man(b1-4)GlcNAc(b1-4)GlcNAc
# Procedure, shortened: as §1
# [17] = target: Gal(b1-4)GlcNAc(b1-3)Gal(b1-4)Glc
# Procedure, shortened: as §1
# [18] = target: Gal(b1-4)GlcNAc(b1-3)Gal(b1-4)GlcNAc(b1-2)Man(a1-3)[Gal(b1-4)GlcNAc(b1-3)Gal(b1-4)GlcNAc(b1-2)Man(a1-6)]Man(b1-4)GlcNAc(b1-4)GlcNAc
# Procedure, shortened: as §1
# [19] = target: Gal(b1-4)GlcNAc(b1-3)[Fuc(a1-3)GlcNAc(b1-6)]Gal(b1-4)Glc
# Procedure, shortened: as §1
# [20] = target: Gal3S4S(b1-4)GlcNAc
# Procedure, shortened: as §1
# [21] = target: Gal3S6S(b1-4)GlcNAc6S
# Procedure, shortened: as §1
# [22] = target: Gal6S(b1-3)GlcNAc
# Procedure, shortened: as §1
# [23] = target: GalNAc(b1-3)Gal(a1-4)Gal(b1-4)GlcNAc
# Procedure, shortened: as §1
# [24] = target: GalNAc(b1-3)GlcNAc
# Procedure, shortened: as §1
# [25] = target: GalNAc(b1-4)Gal(b1-4)Glc
# Procedure, shortened: as §1
# [26] = target: GalNAc3S(b1-4)GlcNAc
# Procedure, shortened: as §1
# [27] = target: GalNAc3S(b1-4)[Fuc(a1-3)]GlcNAc
# Procedure, shortened: as §1
# [28] = target: GalNAc4S6S(b1-4)GlcNAc
# Procedure, shortened: as §1
# [29] = target: GlcNAc(b1-2)Man(a1-3)[GlcNAc(b1-2)Man(a1-6)]Man(b1-4)GlcNAc(b1-4)[Fuc(a1-6)]GlcNAc
# Procedure, shortened: as §1
# [30] = target: GlcNAc(b1-2)[GlcNAc(b1-4)]Man(a1-3)[GlcNAc(b1-4)][GlcNAc(b1-2)Man(a1-6)]Man(b1-4)GlcNAc(b1-4)GlcNAc
# Procedure, shortened: as §1
binder,measurement,setting,value
B1,glycan array binding signal (z-score),[1],2.22
same,glycan array binding signal (z-score),[2],1.38
same,glycan array binding signal (z-score),[3],-0.581
same,glycan array binding signal (z-score),[4],0.388
same,glycan array binding signal (z-score),[5],0.411
same,glycan array binding signal (z-score),[6],-0.641
same,glycan array binding signal (z-score),[7],-0.174
same,glycan array binding signal (z-score),[8],-0.601
same,glycan array binding signal (z-score),[9],6.02
same,glycan array binding signal (z-score),[10],0.088
same,glycan array binding signal (z-score),[11],0.102
same,glycan array binding signal (z-score),[12],2.23
same,glycan array binding signal (z-score),[13],1.01
same,glycan array binding signal (z-score),[14],-0.631
same,glycan array binding signal (z-score),[15],-0.378
same,glycan array binding signal (z-score),[16],-0.208
same,glycan array binding signal (z-score),[17],-0.507
same,glycan array binding signal (z-score),[18],2.49
same,glycan array binding signal (z-score),[19],-0.538
same,glycan array binding signal (z-score),[20],3.27
same,glycan array binding signal (z-score),[21],2.52
same,glycan array binding signal (z-score),[22],-0.544
same,glycan array binding signal (z-score),[23],0.165
same,glycan array binding signal (z-score),[24],-0.463
same,glycan array binding signal (z-score),[25],1.99
same,glycan array binding signal (z-score),[26],-0.609
same,glycan array binding signal (z-score),[27],0.036
same,glycan array binding signal (z-score),[28],0.25
same,glycan array binding signal (z-score),[29],-0.33
same,glycan array binding signal (z-score),[30],-0.368

# Reference: the supplement of paper PMC8728848
